Data from the supplement of paper PMC6853941.
Unmarked numbers belong to inactive results.

Test system: MCF10A
Experiment: perturbation Mahalanobis distance of morphological profile vs DMSO controls (Mahalanobis distance (SD units)); higher = stronger morphological change, active = 7 or more
Conditions: 72 h
Protocol: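 MCF10A cells were seeded onto drugs dispensed acoustically into 384-well plates, using one dose per drug chosen from its human peak plasma concentration, and incubated for 72 h at 37 °C. Cells were stained for DNA, tubulin and mitochondria and imaged; 78 CellProfiler features were extracted, plate-normalised and compared with DMSO wells.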

[1] = screen batch: Batch1_Mahalanobis_Distance
[2] = screen batch: Batch2_Mahalanobis_Distance

| Compound | perturbation Mahalanobis distance [1] | perturbation Mahalanobis distance [2] |
| --- | --- | --- |
| CCC(c1ccccc1)c1c(O)oc2ccccc2c1=O (configuration not stated) [Phenprocoumon] (64.2 µM) | 2.32 | 3.97 |
| CC(C)C(=O)Nc1ccc([N+](=O)[O-])c(C(F)(F)F)c1 [Flutamide] (27.2 µM) | 4.39 | 6.63 |
| CN1CCN(CCCN2c3ccccc3Sc3ccc(C(F)(F)F)cc32)CC1 [Trifluoperazine] (0.12 µM) | 1.97 | 3.67 |
| OCC(O)COc1ccc(Cl)cc1 (configuration not stated) [Chlorphenesin] (83.9 µM) | 2.63 | 4 |
| CCN(CC)C(=O)N1CCN(C)CC1 [Diethylcarbamazine] (6.3 µM) | 2.96 | 2.16 |
| OC(CCCN1CCCCC1)(c1ccccc1)c1ccccc1 [Diphenidol] (2.6 µM) | 2.49 | 3.04 |
| S=c1nc[nH]c2nc[nH]c12 [6-Mercaptopurine] (9.9 µM) | 2.97 | 8.34 (active) |
| O=C1c2c(O)ccc(O)c2C(=O)c2c(NCCNCCO)ccc(NCCNCCO)c21 [Mitoxantrone] (3.4 µM) | 9.47 (active) | 16.4 (active) |
| CN(C)c1nc(N(C)C)nc(N(C)C)n1 [Altretamine] (98.9 µM) | 2.75 | 3.12 |
| CC(C)(C)C(=O)OCC(=O)[C@H]1CC[C@H]2[C@@H]3CCC4=CC(=O)CC[C@]4(C)[C@H]3CC[C@]12C [Desoxycorticosterone Pivalate] (0.72 µM) | 4.89 | 3.54 |
| Cc1ccc(Nc2nccc(N(C)c3ccc4c(C)n(C)nc4c3)n2)cc1S(N)(=O)=O [Pazopanib] (132.6 µM) | 3.25 | 2.85 |
| NC(=O)[C@@H]1CSSCCC(=O)N[C@@H](CCCCN=C(N)N)C(=O)NCC(=O)N[C@@H](CC(=O)O)C(=O)N[C@@H](Cc2c[nH]c3ccccc23)C(=O)N2CCC[C@H]2C(=O)N1 [Eptifibatide] (5.3 µM) | 2.23 | 2.48 |
| CC(=O)O[C@]1(C(C)=O)CC[C@H]2[C@@H]3CCC4=CC(=O)CCC4=C3[C@@H](c3ccc(N(C)C)cc3)C[C@@]21C [Ulipristal Acetate] (3.9 µM) | 9.29 (active) | 10.4 (active) |
| CC/C(=C(\c1ccccc1)c1ccc(OCCN(C)C)cc1)c1ccccc1 [Tamoxifen] (6.7 µM) | 2.61 | 2.63 |
| Nc1nc(NC2CC2)c2ncn(C3C=C[C@H](CO)C3)c2n1 (some centres not stated) [Abacavir] (74.4 µM) | 3.81 | 2.47 |
| C[C@@H](O[C@@H]1OCCN(Cc2nc(=O)[nH][nH]2)[C@@H]1c1ccc(F)cc1)c1cc(C(F)(F)F)cc(C(F)(F)F)c1 [Aprepitant] (20.7 µM) | 5.02 | 3.18 |
| O=C(C1CCCCC1)N1CC(=O)N2CCc3ccccc3C2C1 (configuration not stated) [Praziquantel] (3.2 µM) | 3.15 | 3.64 |
| C[C@H]1O[C@@H](O[C@H]2[C@@H](O)C[C@H](O[C@H]3[C@@H](O)C[C@H](O[C@H]4CC[C@@]5(C)[C@H](CC[C@@H]6[C@@H]5CC[C@]5(C)[C@@H](C7=CC(=O)OC7)CC[C@]65O)C4)O[C@@H]3C)O[C@@H]2C)C[C@H](O)[C@@H]1O [Digitoxin] (0.16 µM) | 12.1 (active) | 17.9 (active) |
| c1ccc(CC2=NCCN2)cc1 [Tolazoline] (25 µM) | 2.21 | 2.33 |
| CCc1c2c(nc3ccc(OC(=O)N4CCC(N5CCCCC5)CC4)cc13)-c1cc3c(c(=O)n1C2)COC(=O)[C@]3(O)CC [Irinotecan] (16.8 µM) | 11.9 (active) | 16.6 (active) |
| CCN(CC)C(=S)S [Sodium Diethyldithiocarbamate Trihydrate] (10 µM) | 3.67 | 3.24 |
| CC1(C)N=C(N)N=C(N)N1c1ccc(Cl)cc1 [Cycloguanil] (3.4 µM) | 2.56 | 2.22 |
| CCCc1nc(C(C)(C)O)c(C(=O)O)n1Cc1ccc(-c2ccccc2-c2nn[nH]n2)cc1 [Olmesartan] (10 µM) | 2.22 | 2.24 |
| COC(=O)[C@H](c1ccccc1Cl)N1CCc2sccc2C1 [Clopidogrel] (0.12 µM) | 3.1 | 2.59 |
| OC[C@H]1O[C@@H](n2cnc3c2NC=NC[C@H]3O)C[C@@H]1O [Pentostatin] (55.9 µM) | 4.44 | 3.34 |
| CC(C)(Oc1ccc(Cl)cc1)C(=O)O [Clofibric Acid] (368 µM) | 3.07 | 2.64 |

| Compound | perturbation Mahalanobis distance [1] | perturbation Mahalanobis distance [2] |
| --- | --- | --- |
| C#C[C@]1(O)CC[C@H]2[C@@H]3CCc4cc(O)ccc4[C@H]3CC[C@@]21C [Ethinyl Estradiol] (23 µM) | 5.9 | 3.63 |
| CCCSc1ccc2nc(NC(=O)OC)[nH]c2c1 [Albendazole] (28.3 µM) | 13.8 (active) | 15.4 (active) |
| N=c1nc(N2CCCCC2)cc(N)n1O [Minoxidil] (6 µM) | 6.53 | 2.8 |
| CC(C)(C#N)c1cc(Cn2cncn2)cc(C(C)(C)C#N)c1 [Anastrozole] (0.51 µM) | 3.5 | 3.49 |
| Cc1ccccc1C(=O)Nc1ccc(C(=O)N2CCC[C@@H](O)c3cc(Cl)ccc32)c(C)c1 [Tolvaptan] (11.1 µM) | 2.12 | 6.06 |
| C=CC[C@@H]1/C=C(\C)C[C@H](C)C[C@H](OC)[C@H]2O[C@@](O)(C(=O)C(=O)N3CCCC[C@H]3C(=O)O[C@H](/C(C)=C/[C@@H]3CC[C@@H](O)[C@H](OC)C3)[C@H](C)[C@@H](O)CC1=O)[C@H](C)C[C@@H]2OC [Tacrolimus] (0.09 µM) | 2.64 | 2.28 |
| CC(=O)S[C@@H]1CC2=CC(=O)CC[C@]2(C)[C@H]2CC[C@@]3(C)[C@@H](CC[C@@]34CCC(=O)O4)[C@H]12 [Spironolactone] (3 µM) | 3.75 | 5.83 |
| O=c1n(CCCN2CCN(c3cccc(Cl)c3)CC2)nc2ccccn12 [Trazodone] (21.5 µM) | 2.62 | 3.12 |
| COc1ccccc1OCC(O)CN1CCN(CC(=O)Nc2c(C)cccc2C)CC1 (configuration not stated) [Ranolazine] (37.4 µM) | 2.73 | 3.08 |
| C[C@]12C=CC(=O)N[C@@H]1CC[C@@H]1[C@@H]2CC[C@]2(C)[C@@H](C(=O)Nc3cc(C(F)(F)F)ccc3C(F)(F)F)CC[C@@H]12 [Dutasteride] (12 µM) | 2.35 | 2.96 |
| O=C(O)c1cnccn1 [Pyrazinoic Acid] (604.4 µM) | 2.79 | 2.79 |
| Cc1nnc(C(=O)NC(C)(C)C2=N/C(=C(\O)NCc3ccc(F)cc3)C(=O)C(=O)N2C)o1 [Raltegravir] (22.5 µM) | 6.75 | 4.95 |
| NN1CCOC1=O [3-Amino-2-Oxazolidinone] (49 µM) | 2.59 | 2.76 |
| C[C@H]1O[C@H](O[C@H]2[C@H](O)[C@@H](O)[C@@H](O[C@H]3[C@H](O)[C@@H](O)C(O)O[C@@H]3CO)O[C@@H]2CO)[C@H](O)[C@@H](O)[C@@H]1N[C@H]1C=C(CO)[C@@H](O)[C@H](O)[C@H]1O (some centres not stated) [Acarbose] (2.2 µM) | 2.5 | 3.14 |
| CCC(CC)O[C@@H]1C=C(C(=O)O)C[C@H](N)[C@H]1NC(C)=O [Oseltamivir Acid] (6.45 µM) | 2.37 | 3.03 |
| CN[C@H]1CC[C@@H](c2ccc(Cl)c(Cl)c2)c2ccccc21 [Sertraline] (3.3 µM) | 2.81 | 4.31 |
| CC(=O)O[C@H]1C[C@@H]2CC[C@@H]3[C@H](CC[C@@]4(C)[C@H]3C[C@H]([N+]3(C)CCCCC3)[C@@H]4OC(C)=O)[C@@]2(C)C[C@@H]1N1CCCCC1 [Vecuronium Bromide] (3.3 µM) | 3.8 | 2.49 |
| CCN(CC)Cc1cc(Nc2ccnc3cc(Cl)ccc23)ccc1O [Amodiaquine] (0.7 µM) | 2.08 | 2.97 |
| COC(=O)Nc1nc2ccc(C(=O)c3ccccc3)cc2[nH]1 [Mebendazole] (1.7 µM) | 5.89 | 3.69 |
| NC(=O)N[C@@H](CCC(=O)O)C(=O)O [Carglumic Acid] (68.4 µM) | 2.14 | 2.6 |
| CN(C)CCCN1c2ccccc2CCc2ccccc21 [Imipramine] (6.2 µM) | 6.2 | 4.52 |
| COc1cc(Cc2cnc(N)nc2N)cc(OC)c1OC [Trimethoprim] (43.1 µM) | 4.35 | 3.85 |
| Clc1ccc(C(c2ccccc2Cl)C(Cl)Cl)cc1 (configuration not stated) [Mitotane] (62.5 µM) | 3.41 | 4.02 |
| O=C(O)P(=O)(O)O [Foscarnet] (887 µM) | 3.95 | 2.62 |
| CCCc1nc(C(C)(C)O)c(C(=O)OCc2oc(=O)oc2C)n1Cc1ccc(-c2ccccc2-c2nn[nH]n2)cc1 [Olmesartan Medoxomil] (8.1 µM) | 2.22 | 1.74 |
